Test [1] deals with Cytochrome P450 1A2 (Homo sapiens) (UniProt P05177). Put plainly: p450-cyp1a2 (AID 410; calls by dose curve; note: potency is the fitted concentration of half-maximal effect). The method, boiled down:
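Luminescent readout of luciferin formed from Luciferin-ME by human CYP1A2; data normalized against complete inhibition by 57 uM furafylline. Enzyme 20nM, substrate 100uM at Km, 100mM KPO4 buffer, 60 min reaction at room temperature.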

In test [2] the target is Glucocorticoid receptor (Homo sapiens) (UniProt P04150). Put plainly: GR-GFP Redistribution (AID 450;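 active = compounds whose dose series gives a full or clear partial fitted curve of increased nuclear translocation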; note: potency is the fitted concentration of half-maximal effect).
Sequence of Glucocorticoid receptor (Homo sapiens) (P04150 whole entry, looked up): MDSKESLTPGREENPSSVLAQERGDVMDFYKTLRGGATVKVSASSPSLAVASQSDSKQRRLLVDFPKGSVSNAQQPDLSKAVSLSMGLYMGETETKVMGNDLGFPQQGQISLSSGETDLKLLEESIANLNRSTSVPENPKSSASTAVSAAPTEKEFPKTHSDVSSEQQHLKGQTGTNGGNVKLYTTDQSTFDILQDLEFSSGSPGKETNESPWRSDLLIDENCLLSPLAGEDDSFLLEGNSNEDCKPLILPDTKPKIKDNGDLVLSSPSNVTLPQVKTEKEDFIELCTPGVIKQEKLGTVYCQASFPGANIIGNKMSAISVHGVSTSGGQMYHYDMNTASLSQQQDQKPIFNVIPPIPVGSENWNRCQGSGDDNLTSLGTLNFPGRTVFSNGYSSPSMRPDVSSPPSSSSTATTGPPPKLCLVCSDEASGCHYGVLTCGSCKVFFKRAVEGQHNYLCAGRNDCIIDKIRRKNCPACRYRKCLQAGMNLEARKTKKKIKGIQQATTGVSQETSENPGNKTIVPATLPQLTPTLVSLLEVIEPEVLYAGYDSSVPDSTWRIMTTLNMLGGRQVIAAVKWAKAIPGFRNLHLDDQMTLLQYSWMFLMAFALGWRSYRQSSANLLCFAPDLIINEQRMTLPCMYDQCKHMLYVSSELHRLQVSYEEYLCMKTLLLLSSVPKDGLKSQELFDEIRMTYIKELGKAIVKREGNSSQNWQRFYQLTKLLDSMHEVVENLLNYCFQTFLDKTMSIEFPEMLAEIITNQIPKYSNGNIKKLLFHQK
For test [3] the target is unchanged. Put plainly: GR-EFC Redistribution (AID 451; calls by dose curve; note: potency is the fitted concentration of half-maximal effect). The settings on record: CHO-K1 GR-EFC translocation, beta-gal luminescence, 2 h. The method, boiled down:
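CHO-K1 cells stably expressing nuclear-localized β-gal enzyme acceptor and GR fused C-terminally to the enzyme donor fragment; ligand-driven nuclear translocation restores β-gal by complementation. Compounds titrated up to 46 uM final, 2 h at 37 °C; luminescence read.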

The target in test [4] is 3',5'-cyclic-AMP phosphodiesterase 4B (Homo sapiens) (UniProt Q07343). The test can be described thus: qHTS Assay for Inhibitors of PDE-IV (AID 607; active = well fitted activation curve with a large enough effect in the main read-out, with a control signal flat, not every such curve was filed as active). The method, boiled down:
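HEK293 ACTOne cells with CNG channel (1000/well), endogenous PDE4; membrane potential dye, compounds up to 22.9 uM final. Fluorescence Ex 535/Em 590; RO 20-1724 (100 uM final) as reference.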
A general note: qHTS replaces the single test concentration by a dilution series.

Test [5] addresses Cytochrome P450 2C9 (Homo sapiens) (UniProt P11712). Put plainly: qHTS Assay for Inhibitors and Substrates of Cytochrome P450 2C9 (AID 883). Note: nearly all actives have a fitted effect of over 60% in size. Note: potency is the fitted concentration of half-maximal effect. The method, boiled down: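 Human CYP2C9 (10nM) hydroxylated Luciferin-H (100uM, at its KM) to luciferin in 25mM KPO4. Compound was preincubated 10 min at 37C, then NADPH regeneration started a 60 min reaction at 37C. Luminescence was read after detection reagent, normalized to 57uM sulphaphenazole.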

The target of test [6] is Cytochrome P450 2C19 (Homo sapiens) (UniProt P33261). The test can be described thus: qHTS Assay for Inhibitors and Substrates of Cytochrome P450 2C19 (AID 899). Note: nearly all actives have a fitted effect of over 60% in size. Note: potency is the fitted concentration of half-maximal effect. The method, boiled down:
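Human CYP2C19 (5nM) with Luciferin-H EGE at 10uM (its KM) in 50mM KPO4 was preincubated with compound for 10 min at 37C. NADPH regeneration started a 60 min 37C reaction. Luciferin was read by luminescence, normalized to 57uM ketoconazole.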

For test [7], the target named is Cytochrome P450 2D6 (Homo sapiens) (UniProt P10635). The test can be described thus: qHTS Assay for Inhibitors and Substrates of Cytochrome P450 2D6 (AID 891).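 Note: luciferin methyl ether substrate demethylated by CYP2D6 with NADPH regeneration; nearly all actives have a fitted effect of over 60% in size.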 The method, boiled down: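 Human CYP2D6 (5 nM) with 30 uM Luciferin-ME EGE (at Km) in 100 mM KPO4, compound preincubated 10 min, then NADPH regeneration system for 60 min at room temperature. Luciferin read by luminescence; normalized to 1.43 uM quinidine.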
Sequence of Cytochrome P450 2D6 (Homo sapiens) (P10635 whole entry, looked up): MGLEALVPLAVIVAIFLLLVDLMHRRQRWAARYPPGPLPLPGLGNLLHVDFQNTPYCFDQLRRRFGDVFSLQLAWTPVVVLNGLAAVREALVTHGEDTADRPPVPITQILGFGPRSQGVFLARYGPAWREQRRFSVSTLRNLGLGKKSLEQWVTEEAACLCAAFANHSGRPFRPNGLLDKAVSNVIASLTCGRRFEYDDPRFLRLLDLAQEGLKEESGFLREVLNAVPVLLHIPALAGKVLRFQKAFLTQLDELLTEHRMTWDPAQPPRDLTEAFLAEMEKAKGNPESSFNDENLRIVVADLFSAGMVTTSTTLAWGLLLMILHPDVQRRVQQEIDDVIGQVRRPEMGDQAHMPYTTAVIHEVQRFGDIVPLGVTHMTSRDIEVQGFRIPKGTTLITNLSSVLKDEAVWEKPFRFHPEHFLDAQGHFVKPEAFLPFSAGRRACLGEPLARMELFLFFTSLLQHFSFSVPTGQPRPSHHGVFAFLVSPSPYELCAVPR

Test [8] addresses Mitogen-activated protein kinase 10 (Mus musculus) (UniProt Q61831). The test can be described thus: JNK3 AlphaScreen Assay (AID 530; active = well fitted curve in either direction with a large enough effect, not every such curve was filed as active;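 note: kinase came from lysate of stimulated human HepG2 cells; signal reports phosphorylation of biotinylated GST-cJun 1-79 at Ser73 with 10 µM ATP; series mostly up to about 57 µM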). The method, boiled down:
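Inhibitors reduce antibody binding to phosphorylated biotin-cJun, lowering AlphaScreen luminescence. Lysates from HepG2 cells pre-activated by IL-1beta plus TNF-alpha supplied JNK3; compounds were titrated.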
In general terms: In Alpha technology, singlet oxygen from a donor bead excites a nearby acceptor bead.

Test [9] concerns the target Cytochrome P450 3A4 (Homo sapiens) (UniProt P08684). Put plainly: qHTS Assay for Activators of Cytochrome P450 3A4 (AID 885). Note: nearly all actives have a fitted effect of over 65% in size. The method, boiled down:
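Human CYP3A4 (20 nM) with Luciferin-PPXE at 25 uM (its KM) in 200 mM KPO4; 10 min compound preincubation, then NADPH regeneration and 60 min reaction at RT. Luciferin read by luminescence; normalized to 57 uM ketoconazole full inhibition.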

Values without a mark were called inactive. Results filed as inconclusive are left out. Activity calls are given as the source filed them. Unless noted, calls come from the whole dose curve; as a rule, active = well fitted curve in the direction sought with a large enough effect; inconclusive = small, poorly fitted or top-dose-only effect, or another doubt; inactive = no such curve, though single readings can be large; an effect the other way counts as inactive or inconclusive.

Sequence of Cytochrome P450 2C19 (Homo sapiens) (P33261 whole entry, looked up): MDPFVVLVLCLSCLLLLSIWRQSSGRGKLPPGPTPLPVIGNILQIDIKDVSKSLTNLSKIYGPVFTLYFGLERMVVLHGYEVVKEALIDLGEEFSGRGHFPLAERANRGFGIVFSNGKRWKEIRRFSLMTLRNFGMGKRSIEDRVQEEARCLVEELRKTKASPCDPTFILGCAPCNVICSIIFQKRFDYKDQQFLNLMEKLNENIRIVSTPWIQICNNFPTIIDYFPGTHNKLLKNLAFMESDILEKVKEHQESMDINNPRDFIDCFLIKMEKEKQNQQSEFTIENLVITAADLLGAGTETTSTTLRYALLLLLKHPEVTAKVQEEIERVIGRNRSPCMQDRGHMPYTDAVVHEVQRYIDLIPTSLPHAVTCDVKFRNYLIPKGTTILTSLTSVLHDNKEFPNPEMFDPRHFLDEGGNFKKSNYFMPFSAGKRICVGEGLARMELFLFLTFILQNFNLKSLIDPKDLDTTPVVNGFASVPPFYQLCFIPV
Sequence of Cytochrome P450 2C9 (Homo sapiens) (P11712 whole entry, looked up): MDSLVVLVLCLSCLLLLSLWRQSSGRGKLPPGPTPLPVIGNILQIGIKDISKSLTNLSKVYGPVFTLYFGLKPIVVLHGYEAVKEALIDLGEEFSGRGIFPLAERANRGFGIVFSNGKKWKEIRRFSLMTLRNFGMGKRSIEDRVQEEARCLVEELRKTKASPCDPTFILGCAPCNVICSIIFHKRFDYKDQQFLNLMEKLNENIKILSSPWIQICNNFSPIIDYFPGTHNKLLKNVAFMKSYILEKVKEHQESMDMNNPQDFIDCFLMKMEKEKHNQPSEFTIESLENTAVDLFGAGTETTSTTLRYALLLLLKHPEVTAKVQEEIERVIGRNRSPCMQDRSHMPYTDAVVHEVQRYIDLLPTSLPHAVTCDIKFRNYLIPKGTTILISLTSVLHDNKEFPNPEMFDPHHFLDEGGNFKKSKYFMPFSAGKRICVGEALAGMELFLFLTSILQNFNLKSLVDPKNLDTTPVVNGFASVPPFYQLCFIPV
Sequence of 3',5'-cyclic-AMP phosphodiesterase 4B (Homo sapiens) (Q07343 whole entry, looked up): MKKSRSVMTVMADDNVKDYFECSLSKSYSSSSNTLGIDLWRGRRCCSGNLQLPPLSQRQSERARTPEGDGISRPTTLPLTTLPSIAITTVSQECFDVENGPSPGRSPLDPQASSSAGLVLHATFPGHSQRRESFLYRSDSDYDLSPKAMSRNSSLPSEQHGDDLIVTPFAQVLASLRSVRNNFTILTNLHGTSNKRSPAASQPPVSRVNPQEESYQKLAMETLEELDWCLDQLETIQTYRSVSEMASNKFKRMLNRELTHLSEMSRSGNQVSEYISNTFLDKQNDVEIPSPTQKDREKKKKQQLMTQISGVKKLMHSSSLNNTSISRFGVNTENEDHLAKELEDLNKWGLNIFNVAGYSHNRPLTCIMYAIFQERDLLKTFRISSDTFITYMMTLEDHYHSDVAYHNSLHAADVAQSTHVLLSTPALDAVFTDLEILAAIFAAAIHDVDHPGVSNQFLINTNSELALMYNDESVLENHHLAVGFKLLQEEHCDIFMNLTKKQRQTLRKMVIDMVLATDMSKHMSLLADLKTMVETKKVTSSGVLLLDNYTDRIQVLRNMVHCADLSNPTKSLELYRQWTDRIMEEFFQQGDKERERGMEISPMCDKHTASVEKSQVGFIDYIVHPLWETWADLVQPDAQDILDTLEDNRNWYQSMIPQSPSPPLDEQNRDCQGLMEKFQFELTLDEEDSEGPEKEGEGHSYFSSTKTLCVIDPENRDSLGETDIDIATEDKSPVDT
Sequence of Cytochrome P450 1A2 (Homo sapiens) (P05177 whole entry, looked up): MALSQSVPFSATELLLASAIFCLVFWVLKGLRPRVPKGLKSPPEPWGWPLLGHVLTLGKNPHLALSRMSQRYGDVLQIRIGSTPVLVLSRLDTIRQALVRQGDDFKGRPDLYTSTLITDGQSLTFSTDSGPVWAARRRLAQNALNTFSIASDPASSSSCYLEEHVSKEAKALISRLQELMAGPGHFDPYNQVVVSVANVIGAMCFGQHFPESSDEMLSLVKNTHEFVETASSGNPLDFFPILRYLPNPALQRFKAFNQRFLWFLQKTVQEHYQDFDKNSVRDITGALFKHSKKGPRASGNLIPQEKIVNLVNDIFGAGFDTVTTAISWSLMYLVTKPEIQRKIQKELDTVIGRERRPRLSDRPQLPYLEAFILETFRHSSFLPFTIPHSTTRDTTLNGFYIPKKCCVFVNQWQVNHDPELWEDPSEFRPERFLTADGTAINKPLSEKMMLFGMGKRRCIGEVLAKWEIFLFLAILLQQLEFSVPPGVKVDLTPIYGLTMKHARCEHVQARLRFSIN
Sequence of Cytochrome P450 3A4 (Homo sapiens) (P08684 whole entry, looked up): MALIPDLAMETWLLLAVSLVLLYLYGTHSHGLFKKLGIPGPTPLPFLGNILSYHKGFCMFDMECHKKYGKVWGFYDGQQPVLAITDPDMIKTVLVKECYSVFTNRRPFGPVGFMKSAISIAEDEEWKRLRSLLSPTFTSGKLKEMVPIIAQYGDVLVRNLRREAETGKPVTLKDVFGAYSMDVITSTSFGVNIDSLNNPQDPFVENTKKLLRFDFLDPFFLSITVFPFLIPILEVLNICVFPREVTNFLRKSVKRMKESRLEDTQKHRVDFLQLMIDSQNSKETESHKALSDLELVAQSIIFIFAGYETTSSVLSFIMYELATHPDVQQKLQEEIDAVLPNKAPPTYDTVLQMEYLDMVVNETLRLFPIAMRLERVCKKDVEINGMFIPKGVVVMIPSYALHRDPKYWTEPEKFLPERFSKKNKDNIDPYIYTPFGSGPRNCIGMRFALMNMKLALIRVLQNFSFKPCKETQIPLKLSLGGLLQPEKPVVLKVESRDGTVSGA

As to `Cc1ccc(C(=O)[C@@H]2[C@@H]3[C@@H](C(=O)[C@@H]4OC[C@H]3O4)[C@@H]3C=Cc4ccccc4N23)cc1`, the Potency in [1] was 15.8 µM (active); in [2], above 46 µM; in test [3], above 46 µM; in test [5], 10 µM (active); in test [6], 15.8 µM (active). For the same compound, the Potency entry in [4] is “inactive”.

For `O=c1cc(-c2ccccc2)oc2cc(O[C@H]3O[C@H](CO)[C@@H](O)[C@H](O)[C@@H]3O)c(O)c(O)c12`, the Potency entry in test [1], in [5], in test [7] and in test [6] was “inactive” in each case. For the same compound, the Potency in [2] and in test [3] was above 46 µM throughout.

In the case of `CC(C)C[C@@H](CC(=O)N[C@@H](CCC(=O)O)CC(=O)O)NC(=O)[C@@H]1CCCC[C@H]1NC(=O)C[C@H](CCCN)NC(=O)C[C@H](Cc1ccccc1)NC(=O)[C@@H]1CNCC[C@H]1N`, the Potency result in test [1], in [8], in test [4], in test [5], in test [7] and in test [6] was “inactive” in each case. In test [3], the Potency is above 46 µM.

Take `C=C(CO)[C@H]1Cc2c(ccc3c(=O)c4c(oc23)COc2cc(OC)c(OC)cc2-4)O1`: the Potency result in test [1], in test [4], in [5], in test [7] and in test [6] was “inactive” throughout. Moreover, the Potency in test [2] and in test [3] was above 46 µM each time.

Regarding `CC(C)C[C@@H](CC(=O)N[C@@H](CCC(=O)O)CC(=O)O)NC(=O)[C@@H]1CNCC[C@H]1NC(=O)C[C@H](CCCN)NC(=O)C[C@H](Cc1ccccc1)NC(=O)[C@@H]1CNCC[C@H]1N`, the results for the Potency in test [1] and in test [3] were 31.6 µM (active) and above 46 µM, respectively. The Potency result in [8], in [4], in test [5], in test [7] and in test [6] was “inactive” each time.

For `CC(C)[C@@H](CC(=O)N[C@@H]1CCNC[C@H]1C(=O)N[C@H](CC(=O)N[C@@H](CCC(=O)O)CC(=O)O)Cc1ccccc1)NC(=O)C[C@H](Cc1ccccc1)NC(=O)[C@@H]1CNCC[C@H]1N`, the Potency in [1] is 15.8 µM (active); in test [3] it was above 46 µM. The Potency result in test [8], in test [4], in test [5], in test [7] and in test [6] was “inactive” throughout.

`CC(C)C[C@@H](CC(=O)N[C@@H](CCC(=O)O)CC(=O)O)NC(=O)[C@@H]1CNCC[C@H]1NC(=O)C[C@H](CCCN)NC(=O)C[C@H](Cc1ccccc1)NC(=O)[C@@H]1CCCC[C@H]1N`: the Potency was 25.1 µM (active) in test [1] and above 46 µM in [3]. The Potency result in [8], in test [4], in test [5], in test [7] and in test [6] was “inactive” each time.

Regarding `O=c1c(O)c(-c2ccc(O)c(O)c2)oc2ccccc12`, the Potency in test [1] is 0.251 µM (active); in [2], above 46 µM; in test [3], above 46 µM. For the same compound, in test [9], the Potency result is “inactive”.

With `CC(C)[C@@H](CC(=O)N[C@@H]1CCNC[C@H]1C(=O)N[C@H](CC(=O)N[C@@H](CCC(=O)O)CC(=O)O)Cc1ccccc1)NC(=O)C[C@H](Cc1c[nH]c2ccccc12)NC(=O)[C@@H]1CCCC[C@H]1N`, the Potency in [1] is 39.8 µM (active); in test [3] it was above 46 µM. The Potency result in test [8], in test [4], in [5], in [7] and in test [6] was “inactive” in each case.

Turning to `CC(=O)[C@@H]1[C@H]2[C@@H](C(=O)[C@H]3OC[C@H]2O3)[C@@H]2C=Cc3ccccc3N12`, the Potency is 31.6 µM (active) in test [1], above 46 µM in test [2], above 46 µM in [3] and 5.01 µM (active) in [6].

Take `CC(C)[C@@H](CC(=O)N[C@@H]1CCNC[C@H]1C(=O)N[C@H](CC(=O)N[C@@H](CCC(=O)O)CC(=O)O)Cc1ccccc1)NC(=O)C[C@H](CO)NC(=O)[C@@H]1CCCC[C@H]1N`: the Potency result in test [1], in [8], in test [4], in [5], in test [7] and in [6] was “inactive” throughout. The Potency in [3] was above 46 µM.

Consider `CC(=O)c1c(O)c(C)c(O)c2c1OC1=CC(=O)[C@H](C(C)=O)C(=O)[C@]12C`, for which the Potency in test [1] was 3.16 µM (active); in [2] it was above 46 µM; in [3] it was above 46 µM. For the same compound, the Potency result in test [7] was “inactive”.

Turning to `CC(C)[C@@H](CC(=O)N[C@@H]1CCCC[C@H]1C(=O)N[C@H](CC(=O)N[C@@H](CCC(=O)O)CC(=O)O)Cc1c[nH]c2ccccc12)NC(=O)C[C@H](Cc1ccccc1)NC(=O)[C@@H]1CNCC[C@H]1N`, the Potency entry in test [1], in test [8], in test [4], in test [5], in test [7] and in [6] was “inactive” in each case. The Potency in test [3] was above 46 µM.

Take `CC(C)C[C@@H](CC(=O)N[C@@H](CCC(=O)O)CC(=O)O)NC(=O)[C@@H]1CNCC[C@H]1NC(=O)C[C@H](CCCN)NC(=O)C[C@H](CO)NC(=O)[C@@H]1CCCC[C@H]1N`: the Potency entry in test [1], in test [8], in [4], in test [5], in [7] and in [6] was “inactive” in each case. Also, the Potency in test [3] was above 46 µM.

Consider `NCCC[C@@H](CC(=O)N[C@@H]1CCNC[C@H]1C(=O)N[C@H](CC(=O)N[C@@H](CCC(=O)O)CC(=O)O)Cc1c[nH]c2ccccc12)NC(=O)C[C@H](Cc1c[nH]c2ccccc12)NC(=O)[C@@H]1CCCC[C@H]1N`, for which the Potency entry in test [1], in test [8], in test [4], in test [5] and in test [7] was “inactive” in each case. Moreover, the Potency in test [3] is above 46 µM.

For `CC(C)C[C@@H](CC(=O)N[C@H](CC(=O)N[C@@H]1CCCC[C@H]1C(=O)N[C@H](CC(=O)N[C@@H](CCC(=O)O)CC(=O)O)CC(C)C)C(C)C)NC(=O)[C@@H]1CCCC[C@H]1N`, the Potency result in [1], in [8], in test [4] and in [7] was “inactive” throughout. The Potency in test [3] was above 46 µM.

Regarding `NCCC[C@@H](CC(=O)N[C@@H]1CCNC[C@H]1C(=O)N[C@H](CC(=O)N[C@@H](CCC(=O)O)CC(=O)O)Cc1c[nH]c2ccccc12)NC(=O)C[C@H](CO)NC(=O)[C@@H]1CCCC[C@H]1N`, the Potency result in test [1], in [8], in test [4], in test [5], in test [7] and in test [6] was “inactive” throughout. The Potency in [3] is above 46 µM.

For `CC(C)C[C@@H](CC(=O)N[C@@H](CCC(=O)O)CC(=O)O)NC(=O)[C@@H]1CCCC[C@H]1NC(=O)C[C@H](CCCN)NC(=O)C[C@H](Cc1ccccc1)NC(=O)[C@@H]1CCCC[C@H]1N`, the Potency result in test [1], in test [8], in test [4], in [5], in test [7] and in test [6] was “inactive” each time. In test [3], the Potency is above 46 µM.

With `CC(C)[C@@H](CC(=O)N[C@@H]1CCNC[C@H]1C(=O)N[C@H](CC(=O)N[C@@H](CCC(=O)O)CC(=O)O)Cc1c[nH]c2ccccc12)NC(=O)C[C@H](Cc1ccccc1)NC(=O)[C@@H]1CNCC[C@H]1N`, the values for the Potency in test [1] and in [3] were 31.6 µM (active) and above 46 µM, respectively. For the same compound, the Potency entry in test [8], in [4], in [5], in test [7] and in test [6] was “inactive” in each case.

`CC(C)[C@@H](CC(=O)N[C@@H]1CCNC[C@H]1C(=O)N[C@H](CC(=O)N[C@@H](CCC(=O)O)CC(=O)O)Cc1c[nH]c2ccccc12)NC(=O)C[C@H](Cc1c[nH]c2ccccc12)NC(=O)[C@@H]1CCCC[C@H]1N`: the Potency result in test [1], in [8], in test [4], in [5] and in test [7] was “inactive” throughout. In addition, the Potency in [3] was above 46 µM.

For the compound `NCCC[C@@H](CC(=O)N[C@@H]1CCNC[C@H]1C(=O)N[C@H](CC(=O)N[C@@H](CCC(=O)O)CC(=O)O)Cc1ccccc1)NC(=O)C[C@H](Cc1ccccc1)NC(=O)[C@@H]1CNCC[C@H]1N`, the Potency is 31.6 µM (active) in test [1] and above 46 µM in test [3]. Further, the Potency result in test [8], in test [4], in test [5], in test [7] and in [6] was “inactive” throughout.

Take `NCCC[C@@H](CC(=O)N[C@@H]1CCCC[C@H]1C(=O)N[C@H](CC(=O)N[C@@H](CCC(=O)O)CC(=O)O)Cc1c[nH]c2ccccc12)NC(=O)C[C@H](Cc1c[nH]c2ccccc12)NC(=O)[C@@H]1CNCC[C@H]1N`: the Potency entry in test [1], in [8], in [4], in test [5], in [7] and in test [6] was “inactive” throughout. Further, in test [3], the Potency was above 46 µM.

For the compound `C[C@@H]1C[C@@]2(C)Oc3ccccc3[C@H]3OC[C@]1(COC(=O)Nc1ccccc1)[C@@H](C)[C@@H]32`, the Potency in test [1] is 15.8 µM (active); in test [2], above 46 µM; in test [3], above 46 µM; in [5] it was 20 µM (active); in test [6], 10 µM (active). For the same compound, the Potency result in [7] was “inactive”.

As for `CC(C)[C@@H](CC(=O)N[C@@H]1CCCC[C@H]1C(=O)N[C@H](CC(=O)N[C@@H](CCC(=O)O)CC(=O)O)Cc1c[nH]c2ccccc12)NC(=O)C[C@H](CO)NC(=O)[C@@H]1CCCC[C@H]1N`, the Potency result in [1], in test [8], in test [4], in test [5], in test [7] and in test [6] was “inactive” in each case. Besides, in [3], the Potency was above 46 µM.

The values are drawn from PubChem BioAssay (NCATS).
